High-throughput results from PubChem BioAssay.
Nrf2 inh – inhibitors of Nrf2 signaling; AID 504444; A549 ARE-Fluc reporter, luciferase luminescence, 18-24 h; 2.1% of 360,000 active; Potency, µM (doses to about 46 µM), inactives show top-dose activity change, negative = inhibition, most hits filed as inhibitors; note: % is set by controls: 0 for no effect and ±100 for the full control effect; nearly all actives have a fitted effect of over 60% in size
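A549 ARE_Fluc cells (5000/well, 5% FBS OPTI-MEM) pre-incubated 2 h, then treated with compounds 18-24 h at 37C/5% CO2 in concentration-response. CellTiter-Fluor viability read first; BugLite luciferase luminescence after 15 min at room temperature gives Nrf2 activity.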
mIDH1 inhibitor – inhibitors of human mutant IDH1 R132H | 0.093% of 390,000 active | IDH1-R132H enzyme, NADPH consumption, diaphorase/resazurin fluorescence | Potency, µM (titrated, usually from 76.6 µM), inactives show at the top dose activity change, negative = inhibition, most hits filed as inhibitors | O75874 | AID 602179; note: % is set by controls: 0 for no effect and ±100 for the full control effect; nearly all actives have a fitted effect of over 65% in size
Target sequence (O75874 whole entry R132H, stated change not applied): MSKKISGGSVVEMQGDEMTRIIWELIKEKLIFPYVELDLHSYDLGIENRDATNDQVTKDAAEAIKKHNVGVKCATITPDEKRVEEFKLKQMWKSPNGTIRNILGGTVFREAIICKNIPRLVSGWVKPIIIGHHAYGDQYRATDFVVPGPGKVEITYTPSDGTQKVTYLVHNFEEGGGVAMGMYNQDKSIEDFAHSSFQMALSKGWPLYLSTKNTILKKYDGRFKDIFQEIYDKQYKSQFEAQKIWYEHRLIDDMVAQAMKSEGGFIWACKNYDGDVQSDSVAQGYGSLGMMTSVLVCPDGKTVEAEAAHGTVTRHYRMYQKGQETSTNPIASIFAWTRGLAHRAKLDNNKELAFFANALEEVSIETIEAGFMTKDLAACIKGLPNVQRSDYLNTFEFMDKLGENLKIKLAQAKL
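IDH1-R132H (0.5 ug/mL) preincubated 30 min with compound, then NADPH (0.016 mM) and alpha-KG (2 mM) added; 80 min at RT, pH 7.5. Remaining NADPH coupled via diaphorase/resazurin to fluorescence (540/590 nm); concentration-response curves normalized to no-enzyme control.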
ELG1 DNA repair – inhibitors of ELG1-dependent DNA repair in HEK293T cells. HEK293T ELG1-luciferase reporter, luminescence, 16 h; DNA damage induced by 5-fluorouridine. Potency, µM (series often up to 46.1 µM), for the others: at the top dose activity change, negative = inhibition, usual class: inhibitors. 2.3% of 330,000 active; note: % is set by controls: 0 for no effect and ±100 for the full control effect; nearly all actives have a fitted effect of over 55% in size
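Reporter activity after DNA damage by 5-fluorouridine is monitored. Compound-treated cells incubate 16 hr at 37 °C, then ONE-Glo is added for 30 min before luminescence reading.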
Nrf2 activator – activators of Nrf2 (ARE) signaling. AREc32 ARE-luciferase reporter (MCF7-derived line), luminescence, 24 h. Potency, µM (series often up to 46.1 µM), inactives show at the highest dose activation, hits mostly activators. 0.31% of 410,000 active; note: % of control where 0% means no effect; nearly all actives have a fitted effect of over 65% in size
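Nrf2 activation is followed as ARE-luciferase induction in the AREc32 line after one day of compound treatment; luminescence is read with Steady-Glo.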
A549 viability – A549 cytotoxicity, counter-screen for Nrf2 inhibitors. Potency, µM (doses to about 46 µM), inactives show at the top dose activity change, negative = cytotoxicity, actives largely listed as inhibitors. A549 ARE-Fluc cells, CellTiter-Fluor viability, 18-24 h. AID 504648. 0.16% of 390,000 active; note: % is set by controls: 0 for no effect and ±100 for the full control effect
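A549 ARE_Fluc cells in 5% FBS OPTI-MEM were exposed to compounds in concentration-response for 18-24 h at 37 deg C. Viability was read by CellTiter-Fluor fluorescence (Ex 405/Em 525) after 30 min, before the luciferase read.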
The depositor's hits bear a star; ? = inconclusive; nt = no result shown; [ ] = another dose, or the depositor's remark. Rows were chosen to be rich in hits. Some 3.8% of all compounds tested hit in one or more screens of this group. Calls come from the whole dose curve; as a rule, active = well fitted curve in the direction sought with a large enough effect; inconclusive = small, poorly fitted or top-dose-only effect, or another doubt; inactive = no such curve, though single readings can be large; an effect the other way counts as inactive or inconclusive. Potency is the fitted concentration of half-maximal effect.

SMILES	Nrf2 inh	mIDH1 inhibitor	ELG1 DNA repair	Nrf2 activator	A549 viability
Cc1cccc2cc(/C=N/NC(=O)c3ccncc3)c(Cl)nc12	-13.5%	4.8%	-10.6%	-0.5%	-0.7%
COc1ccc(S(=O)(=O)N2CCc3ccccc32)cc1C(=O)NCCc1ccccn1	3.0%	4.2%	18.3µM*	-0.7%	7.4%
COc1cccc(Cn2ncc3c4sc(SC)cc4n(C)c3c2=O)c1	?	nt	nt	nt	10.5%
Cc1ccc(CNC(=O)c2ccc3c(c2)NC(=O)C(CS(=O)(=O)Cc2ccc(F)cc2)N3)cc1 (stereo not drawn)	0.3%	-9.5%	nt	-1.3%	-7.4%
Cc1ccc(Cl)cc1NC(=O)CSc1nc2ccccc2c2nc(-c3ccccc3)nn12	nt	22.4%	nt	-0.1%	3.3%
Cc1ccc(NC(=O)CN2CCN(Cc3ccccc3)CC2)c(Br)c1	23.0%	0.0%	20.6µM*	3.1%	2.2%
Cc1cc(C(=O)N/N=C/c2sc(N3CCOCC3)nc2-c2ccccc2)c(C)o1	-17.1%	-5.8%	?	0.3%	-3.7%
Cc1ccc(C(=O)NC(=S)Nc2ccc(-c3cc4ccccc4oc3=O)cc2)c(C)c1	?	-1.6%	10.6%	-2.9%	-0.8%
CCCn1c(=O)c(C(=O)NCC2CCCO2)c(O)c2ccccc21 (stereo not drawn)	-8.3%	0.5%	5.3%	-0.4%	-1.1%
Cc1nn(C)c(C)c1/C=C/C(=O)O	5.7%	-4.2%	-1.4%	-0.9%	?
Cc1cc(Nc2cccc(C(F)(F)F)c2)nc2ccc(NC(=O)c3cccc(Cl)c3)cc12	25.9µM*	-8.0%	nt	-2.3%	18.4µM*
COC(=O)c1c(NC(=O)/C=C/C(=O)O)sc(Cc2ccccc2)c1C	-20.9%	5.8%	-8.9%	22.4µM*	-12.0%
c1ccc(CCCNc2ncnc3nc[nH]c23)cc1	13.6%	2.7%	-14.7%	-0.4%	-1.4%
CCOC(=O)C1=C(CCl)NC(=O)NC1c1ccc2c(c1)OCO2 (stereo not drawn)	14.6µM*	-8.9%	?	20.7%	-18.0%
Cc1cccnc1NC(=S)NC(=O)c1cccs1	?	-1.0%	?	10µM*	-2.6%
COc1ccc(-n2nc(C(=O)c3cccs3)cc(-c3nc4ccccc4[nH]3)c2=N)cc1	9.6%	2.6%	?	0.3%	3.5%
Cc1cc2c(Nc3ccccc3O)ncnc2s1	nt	4.5%	nt	11.2µM*	nt
Cc1ccc(OCC(=O)Nc2ccc(-c3nc4ccc(C)cc4o3)cc2)cc1	?	-12.7%	nt	2.7%	-1.1%
CC(C)C(NC(=O)c1ccc(C(C)(C)C)cc1)C(=O)NCC(c1ccccc1)N(C)C (stereo not drawn)	3.9%	14.7%	-9.0%	3.7%	-15.4%
Cc1ccc(NC(=O)N(Cc2ccc3c(c2)OCO3)Cc2cc3cc4c(cc3[nH]c2=O)OCCO4)cc1	?	-1.5%	20.6µM*	-0.3%	-16.6%
CN1CCN(Cc2nc3ccccc3c(=O)n2Cc2nc(-c3ccc4ccccc4c3)cs2)CC1	?	-4.1%	13µM*	?	?
COc1ccc(OC)c(/C=C(/C#N)c2nc(-c3ccc(-c4ccccc4)cc3)cs2)c1	6.7%	0.0%	nt	-0.9%	-0.4%
Cn1c(/C=N/Nc2nc3ccccc3[nH]2)nc2ccccc21	?	9.4%	?	7.8%	0.9%
CCN(Cc1ccccc1)S(=O)(=O)c1ccc(C(=O)Nc2nnc(C)o2)cc1	13µM*	-6.2%	-12.4%	-0.9%	-9.6%
COc1c(C)cc(C(=O)C2CCCN(C(=O)c3cccc(-n4cccn4)c3)C2)cc1C (stereo not drawn)	-10.2%	11.9%	23.1µM*	0.3%	1.0%
SMILES	Nrf2 inh	mIDH1 inhibitor	ELG1 DNA repair	Nrf2 activator	A549 viability
O=c1c2ccccc2nc(-c2ccccc2)n1Cc1ccc(Cl)cc1	15.0%	-5.4%	1.5%	-0.5%	0.3%
Cc1nc(CC(=O)Nc2ccc(N(C)C)cc2)cs1	7.5%	20.9%	nt	0.7%	1.1%
COc1cnc(-c2ccccn2)nc1N(C)C	8.2µM*	-3.6%	?	0.1%[9.22 µM]	?
CCc1ccc(-c2nc(CSCC(=O)N3CCN(c4ncccn4)CC3)c(C)o2)cc1	20.6µM*	0.0%	14.6µM*	0.4%	-17.7%
COC(=O)C1=C(C)N(Cc2ccc(OC)cc2)C(=O)/C1=C\c1ccco1	?	8.1%	18.3µM*	19.4%	-20.2%
COc1ccccc1C1(CC(=O)O)CCOC(C(C)C)C1 (stereo not drawn)	nt	6.3%	7.1%	-0.1%	-1.9%
O=C(NCCSCc1ccccc1Cl)C1CCN(S(=O)(=O)Cc2ccccc2)CC1	-3.7%	2.4%	nt	-0.3%	0.0%
O=C(c1ccco1)N1N=C(c2ccc(Br)cc2)CC1c1ccco1 (stereo not drawn)	?	-7.3%	11.2µM*	-0.7%	-0.6%
O=C(CN1CCN(c2ccc(O)cc2)CC1)Nc1cc(S(=O)(=O)N2CCCC2)ccc1Cl	?	0.5%	23.1µM*	3.4%	14.1%
O=S(=O)(c1ccc(F)cc1)N1CCN(c2nc(-c3ccc(F)cc3)nc3cc(Cl)ccc23)CC1	9.2%	nt	nt	nt	1.7%
CCOC(=O)C1=C(C)N=c2s/c(=C\c3ccc(O)c([N+](=O)[O-])c3)c(=O)n2C1c1ccccc1OC (stereo not drawn)	-11.4%	-11.7%	-28.5%	0.1%	-24.7%
CCC(C)C(NC(=O)C(Cc1ccc(O)cc1)NC(=O)OCc1ccccc1)C(=O)OC (stereo not drawn)	nt	nt	nt	0.7%	nt
CS(=O)(=O)c1ccc(Cl)c(NC(=O)COC(=O)c2ccc(F)cc2Cl)c1	11.6µM*	13.5%	7.1%	-1.2%	13.3%
CCOc1cc(C(=S)N2CCCC2)ccc1OCC(=O)Nc1c(C)cc(C)cc1C	-23.0%	2.7%	20.6µM*	-0.3%	1.6%
Cc1ccc(N=C2NC(=O)/C(=C/C=C/c3ccco3)S2)cc1	28.4%	8.0%	15.7%	2.51µM*	?
CCn1c(=O)c2cc(C(=O)NC3CCC(C)CC3)sc2c2ccccc21 (stereo not drawn)	-3.4%	-3.3%	nt	0.5%	14.6%
C/C(=N/Nc1nc(-c2ccccc2)cc(-c2ccccc2)n1)c1ccc(N)cc1	nt	nt	8.2µM*	nt	nt
Cc1ccc(-c2csc(N3CCC(NS(=O)(=O)c4ccc5c(c4)OCCO5)CC3)n2)cc1	14.6µM*	0.1%	-6.1%	6.5%	?
CCc1ccccc1Nc1nc2ccccc2[nH]1	14.6µM*	0.0%	nt	0.0%	-1.3%
Cc1ccsc1CCN1C(=O)N(c2ccc(F)cc2)C(=O)C1CC(=O)Nc1ccccc1 (stereo not drawn)	-18.7%	2.3%	nt	10.5%	-17.0%
N#CC(C#N)=C(Nc1ccc(F)cc1)SCc1cccc(Br)c1	4.11µM*	3.9%	?	?	?
COc1cc(-c2cc(C(=O)Nc3cccc(S(=O)(=O)N(C)C)c3)c3ccccc3n2)cc(OC)c1OC	-13.4%	-0.7%	?	3.1%	-4.4%
CCC(C)NS(=O)(=O)c1ccc(S(=O)(=O)N(CC(=O)Nc2ccccc2)Cc2ccco2)cc1 (stereo not drawn)	13µM*	4.2%	18.4µM*	2.6%	-9.8%
CS(=O)(=O)N1CCN(c2ccnc3cc(Cl)ccc23)CC1	-14.7%	-10.0%	-13.1%	2.4%	4.6%
Cc1ccc(-c2nnc(-c3ccccc3)c(-c3ccccc3)n2)cc1	-13.7%	-0.9%	12.6%	2.3%	19.7%
